Most compounds without a hit are left out; they make up all but 1% or so of the library.
gsp antag – antagonists of gsp mutant (McCune-Albright syndrome); Potency, µM (top dose mostly 76.9 µM), hits mostly inhibitors; actives 0.4% (n = 340,000); AID 624288; gsp-mutant cells, cAMP HTRF, 30 min; calls by dose curve; cell line not stated here;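 note: intracellular cAMP measured with PDE inhibitor Ro 20-1724 present during compound exposure; nearly all actives have a fitted effect of over 65% in size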
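HTRF cAMP read-out (cAMP-d2 plus anti-cAMP antibody-K in lysis buffer, 30 min RT). Before lysis, cells are exposed to compounds with […] for 30 min at 37C in DPBS containing Ca/Mg, BSA and Tween 20.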
gsp ag – activates gsp, the McCune-Albright syndrome mutation; gsp mutant cells, cAMP HTRF, 30 min; actives 0.13% (n = 340,000); AID 624287; Potency, µM (highest dose often 76.9 µM), most hits filed as activators; active = well fitted activation curve with a large enough effect; inconclusive = small, poorly fitted or top-dose-only effect, or another doubt; inactive = no such curve, though single readings can be large or run the other way; cell line not stated here;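 note: phosphodiesterase inhibitor Ro 20-1724 added with compounds to block cAMP breakdown; nearly all actives have a fitted effect of over 60% in size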
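Cells in DMEM/10% FBS with G418 were pretreated with compounds in DMSO plus […] (300 uM stock) for 30 min at 37C. cAMP was measured by HTRF (cAMP-d2 plus anti-cAMP antibody-K) after 30 min at room temperature.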
RXFP1 ag – activates the human relaxin receptor RXFP1. Q9HBX9. HEK293T-RXFP1 cAMP TR-FRET, 30 min; response scale: percent of porcine relaxin response, buffer zero. Potency, µM (highest dose often 57.5 µM), hits mostly activators. actives 0.3% (n = 370,000). AID 2676; note: nearly all actives have a fitted effect of over 60% in size
Target sequence (Q9HBX9 whole entry, looked up): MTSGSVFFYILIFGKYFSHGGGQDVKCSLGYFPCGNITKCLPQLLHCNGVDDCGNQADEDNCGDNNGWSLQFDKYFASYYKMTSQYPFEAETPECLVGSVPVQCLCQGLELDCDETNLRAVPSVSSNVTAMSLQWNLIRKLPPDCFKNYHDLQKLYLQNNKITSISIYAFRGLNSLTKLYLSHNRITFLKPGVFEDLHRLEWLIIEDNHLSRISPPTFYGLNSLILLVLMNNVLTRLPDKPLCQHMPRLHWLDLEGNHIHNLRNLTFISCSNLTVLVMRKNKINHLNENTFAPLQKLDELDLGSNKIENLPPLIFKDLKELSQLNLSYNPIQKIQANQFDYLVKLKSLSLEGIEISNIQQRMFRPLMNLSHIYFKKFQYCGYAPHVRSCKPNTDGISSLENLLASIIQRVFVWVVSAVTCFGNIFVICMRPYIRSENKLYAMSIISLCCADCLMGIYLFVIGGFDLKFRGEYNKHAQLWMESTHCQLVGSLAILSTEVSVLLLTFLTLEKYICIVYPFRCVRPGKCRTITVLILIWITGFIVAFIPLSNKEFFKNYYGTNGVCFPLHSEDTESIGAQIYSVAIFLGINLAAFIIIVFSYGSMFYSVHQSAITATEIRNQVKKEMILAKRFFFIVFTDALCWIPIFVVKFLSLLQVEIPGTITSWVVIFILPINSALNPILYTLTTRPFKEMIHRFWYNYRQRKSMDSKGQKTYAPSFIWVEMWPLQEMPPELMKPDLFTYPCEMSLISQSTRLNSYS
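HEK293T cells stably expressing RXFP1 were pretreated with the PDE4 inhibitor Ro 20174, exposed to compounds for 30 min at 37C, lysed, and cAMP was read by TR-FRET. Data normalized to buffer (basal) and 29 nM porcine relaxin (100%).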
PTHR1 ag – agonists of human PTHR1 parathyroid hormone receptor | Q03431 | HEK293 GP2 PTHR1 cells, GloSensor cAMP luminescence, 1 h | Potency, µM (titrated, usually from 115 µM), hits mostly activators | actives 0.075% (n = 410,000) | AID 743266; note: nearly all actives have a fitted effect of over 55% in size
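HEK-293-derived GP2 cells expressing PTHR1 and a GloSensor cAMP reporter, 3,000/well, plated overnight, given luciferin plus IBMX (each 0.5 mM as added) for 1 h at 37 °C, then compound for 1 h at 37 °C. Luminescence was read after 15 min at room temperature.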
RXFP1 antagonist – blocks the human relaxin receptor RXFP1; AID 1259400; activity change, negative = inhibition, % at 57.5 µM; actives 0.59% (n = 350,000); Q9HBX9; HEK293-RXFP1, relaxin-stimulated cAMP HTRF, 30 min; active compounds read low;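 active = activity change of -60% or lower, but not beyond a set lower limit; inconclusive = change between -60% and -40%, or beyond the set limit; inactive = change above -40%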
Large screens that a line does not name were inactive. Unless noted, calls come from the whole dose curve; as a rule, active = well fitted curve in the direction sought with a large enough effect; inconclusive = small, poorly fitted or top-dose-only effect, or another doubt; inactive = no such curve, though single readings can be large; an effect the other way counts as inactive or inconclusive.

COc1cccc(CNC(=O)CCc2c(C)c3cc4c(C)coc4c(C)c3oc2=O)c1	none (no result: gsp antag, gsp ag)
CCN(CC)c1ccc(Nc2nc(N3CCOCC3)c3ccccc3n2)cc1	gsp antag 50µM
CCOC(=O)c1c(-c2ccccc2Cl)csc1NC(=O)CSc1nc(C)cc(=O)[nH]1	gsp antag inconclusive, RXFP1 antagonist -80
Cc1cc(N2CCN(S(=O)(=O)c3ccc(Cl)cc3)CC2)c2ccccc2n1	gsp antag 50µM
Nc1ncnc2c1ncn2[C@@H]1O[C@H](CO)[C@@H](O)[C@H]1O	none (no result: gsp ag)
Cc1ccc(OCCC(=O)OCC(=O)c2c(N)n(CC(C)C)c(=O)n(C)c2=O)cc1	none
CCn1c(=O)c2sccc2n2c(CCCC(=O)Nc3ccc(Oc4ccccc4)cc3)nnc12	none (no result: gsp antag, gsp ag)
Cn1cc(/C=C2\SC(=O)N(c3ccc(O)cc3)C2=O)c2ccccc21	gsp antag 32µM
Cc1ccc(CNC(=O)CCCCCn2c(=O)c3sccc3n(CC(=O)Nc3ccc(C)c(F)c3)c2=O)cc1	RXFP1 ag 32µM (no result: gsp antag, gsp ag)
Cc1nnnn1/C(=C\c1ccccc1)C(=O)OCC(=O)Nc1ccc(Cl)cc1F	RXFP1 antagonist -64
Cc1ccc2c(c1)N(CCCC(=O)NCc1cccc(F)c1)C(=O)CO2	PTHR1 ag inconclusive (no result: gsp antag, gsp ag)
CC(=O)O[C@H](C)OC(=O)[C@@H](C)c1ccc(-c2ccccc2)c(F)c1	none (no result: gsp antag, gsp ag, RXFP1 ag, PTHR1 ag)
COc1ccc(CNC(=O)c2cc3c(=O)oc4ccc(C)cc4c3s2)c(OC)c1	RXFP1 ag inconclusive (no result: gsp antag, gsp ag, RXFP1 antagonist)
Cc1ccc(NC(=O)Cn2c(=O)n(CC3CCCO3)c(=O)c3ccccc32)cc1 (centres undefined)	none (no result: gsp antag, gsp ag, RXFP1 antagonist)
CCOC(=O)c1cc(=O)c2c(OCC(COc3cccc4oc(C(=O)OCC)cc(=O)c34)OC(=O)[C@@H](N)CCCCN)cccc2o1	none (no result: gsp antag, gsp ag, RXFP1 ag, PTHR1 ag)
Cc1ccc(C)c(NC(=O)NCCN2CCCCC2)c1	RXFP1 antagonist -77
Cc1cccc(N2CCN(C(=O)c3cc4c(=O)n(C)c5ccccc5c4n3C)CC2C)c1 (centres undefined)	gsp antag inconclusive, RXFP1 antagonist -77.1
CCOC(=O)c1nnc(-c2ccc(C)cc2)nc1N1CCSCC1	RXFP1 antagonist -68
COc1ccc(-c2cc(=O)[nH]c(=S)[nH]2)cc1	gsp ag 10µM
CCc1c(C(=O)O)[nH]c2ccc(Br)cc12	gsp ag 4µM, RXFP1 ag inconclusive
O=C(c1ccc2c(c1)N(Cc1ccccc1)C(=O)c1ccccc1S2(=O)=O)N1CCN(Cc2ccccc2)CC1	none (no result: gsp antag, gsp ag)
Cc1ccn2c(=O)cc(COc3cccc(NC(=O)Nc4cccc(Cl)c4C)c3)nc2c1	none (no result: gsp antag, gsp ag)
O=C(Nc1nnc(-c2ccncc2)o1)c1cccc(N2C(=O)CCC2=O)c1	none
Cc1cccc(N=C2NC(=O)/C(=C\c3cccs3)S2)c1	gsp ag inconclusive
CCOC(=O)C1(Cc2cccc(OC)c2)CCN(C/C=C/c2ccc(OC)cc2)CC1	RXFP1 antagonist -82
CC(C)CN1CCc2nc(N3CCN(C)CC3)ncc2C1	PTHR1 ag inconclusive (no result: gsp antag, gsp ag)
Cc1cc(-c2ccc(C(C)C)c(S(=O)(=O)Nc3cc(C)on3)c2)on1	gsp ag inconclusive, RXFP1 antagonist -65
CCOC(=O)Cn1c(=O)oc2cc(S(=O)(=O)N3CCN(c4ccccc4OC)CC3)ccc21	RXFP1 antagonist -65 (no result: gsp antag, gsp ag)
COc1ccc(CCN2C(=O)N(c3ccc(C)cc3)C(=O)C2CC(=O)Nc2ccc(F)cc2)cc1 (centres undefined)	none (no result: gsp antag, gsp ag, RXFP1 antagonist)
CC(C)Cn1c(N)c(C(=O)COC(=O)c2ccncc2)c(=O)n(C)c1=O	none
COc1cccc2cc(C(=O)Nc3ccc(F)cc3)c(=Nc3ccc(C(=O)O)cc3)oc12	gsp antag 11µM
Cc1ccc(Cl)cc1-n1ncc2c(N3CCN(Cc4ccccc4)CC3)ncnc21	RXFP1 antagonist -81.5 (no result: gsp antag, gsp ag)
COc1ccccc1CNC(=O)CCCc1nnc2n(C)c(=O)c3sccc3n12	gsp ag 14µM, RXFP1 ag inconclusive
COc1cccc(C(=O)NNC(=O)C(=O)Nc2cccc(Cl)c2C)c1	RXFP1 antagonist -70
O=C1NC(=S)S/C1=C/c1ccc(N2CCOCC2)o1	gsp antag inconclusive
Oc1c(C(Nc2cccc(C(F)(F)F)c2)c2ccncc2)ccc2cccnc12 (centres undefined)	RXFP1 antagonist -61
O=C(/C=C/c1ccccc1[N+](=O)[O-])c1ccccc1Br	RXFP1 antagonist -72 (no result: gsp antag)
C[n+]1c2cc(N)ccc2cc2ccc(N)cc21 (tested in a mixture with another compound)	none (no result: gsp antag, gsp ag, RXFP1 ag, PTHR1 ag)
O=C(Nc1ccc(Cl)cc1)C1CCN(c2nc3ccccc3n3cccc23)CC1	none (no result: gsp antag, gsp ag)
COc1ccc(/C=C2\SC(=S)N(CCCC(=O)Nc3ccccc3C(=O)O)C2=O)cc1OC	gsp antag 35µM, gsp ag inconclusive
COc1ccc(CN2COc3ccc4c(oc(=O)c5ccccc54)c3C2)cc1OC	RXFP1 ag inconclusive (no result: gsp antag, gsp ag)
CCCCN(CCO)c1ncnc2sc(-c3ccccc3)cc12	RXFP1 antagonist -65
FC(F)Sc1ccc(NC(=S)NC(c2ccccc2)c2ccccc2)cc1	none
CC(C)(C)c1csc(NNC(=O)c2ccc(Cl)cc2)n1	RXFP1 antagonist -95
Fc1ccc(-[n+]2nc(Nc3ccccc3)sc2-c2c(Cl)cccc2Cl)cc1	gsp antag inconclusive (no result: gsp ag, RXFP1 antagonist)
COc1ccccc1C(=O)N(Cc1ccco1)Cc1ccccc1F	none (no result: gsp antag, gsp ag)
O=[N+]([O-])c1ccccc1/C=C/C=N/n1c(-c2cc(-c3ccccc3)n[nH]2)n[nH]c1=S	RXFP1 antagonist -69
CCC(C)(C)C1CCc2c(sc(NC(=O)c3ccccc3C(=O)O)c2C#N)C1 (centres undefined)	gsp antag inconclusive, RXFP1 antagonist -69
COc1ccc(CN2CCN(c3ncnc4scc(-c5ccc(F)cc5)c34)CC2)cc1	RXFP1 antagonist -61
CC1CCN(C(=O)c2ccc(NC3=C(Cl)C(=O)N(Cc4ccccc4)C3=O)cc2)CC1	gsp antag inconclusive
Cc1ccccc1OCCC(=O)OCC(=O)c1c(N)n(CC(C)C)c(=O)n(C)c1=O	gsp antag 32µM (no result: RXFP1 ag)
COc1ccc(-c2nc(NC(=O)c3ccc(OCC(=O)N4CCOCC4)c(OC)c3)sc2C)cc1	gsp antag 35.5µM
COc1ccc(-c2noc(N3CCC(C(=O)N(C)c4cc(Cl)ccc4OC)CC3)n2)cc1	none (no result: gsp antag, gsp ag)
Cc1ccc(OCC(=O)Nc2ccc3nc(SCC(=O)Nc4ccc(C)cc4C)sc3c2)cc1	none (no result: gsp antag, gsp ag, RXFP1 antagonist)
Cc1nnc(NC(=O)c2nc(S(=O)(=O)Cc3ccccc3)ncc2Cl)s1	gsp antag inconclusive
COc1ccccc1OCC(=O)Nc1nc2c(s1)CCCC2	none
O=C(NCCN1CCCCC1)Nc1cccc(Cl)c1Cl	RXFP1 antagonist -77

From PubChem
